H9c2 TAG inh: triacylglycerol accumulation inhibition. 230,000 tested, 0.66% active. H9c2 cells, Nile Red lipid (TAG) fluorescence; cells loaded with 200 µM oleic acid. inhibition, % at 12.5 µM;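 active = pattern-corrected inhibition of lipid staining of at least 50% with the nuclear-stain viability signal not falling by more than 50%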;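 note: 0% = DMSO wells and 100% = triacsin C control wells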
iPSC survival up: hiPSC single-cell survival enhancement. ATPlite luminescence; 100% = ROCK inhibitor wells, 0% = DMSO. survival enhancement, % at 20 µM. 360,000 tested, 0.044% active. AID 602274; in the data active = survival enhancement above about 18%;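 note: cells exposed to compounds for 16 hours before the ATP read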
CRFR2-BP ag: agonists of human CRF-binding protein/CRF-R2 receptor complex; HEK293 CRF-R2/CRF-BP, calcium dye fluorescence (FLIPR); percent of saturating CRF peptide response; activation, % at 13.2 µM; 350,000 tested, 0.46% active; AID 588473;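 active = activation of at least 50%, plus an integration ratio under a set limit after plate pattern correction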;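 note: plate controls were neutral control wells without compound for no effect and CRF at EC100 for full effect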
CRFR2-BP antag: antagonists of CRF-binding protein/CRF-R2 receptor complex; inhibition, % at 11.8 µM; 350,000 tested, 0.59% active; HEK293 CRF-R2/CRF-BP, CRF-induced calcium fluorescence;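 active = inhibition of the ligand-induced calcium signal above about 50% at the single tested concentration, limit read from the data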
H9c2 protect: modulators protecting cardiomyocytes from myocardial damage; H9c2 cardiomyocytes, H2O2 injury protection, ATPLite, 2 h; protection from H2O2 cell death, % at 20 µM; 360,000 tested, 0.63% active; AID 588492;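 active = compounds giving at least 50% protection of heart cells from peroxide-induced death in the single-dose screen, raw or plate-pattern-corrected value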;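 note: 0% = DMSO wells with peroxide and 100% = DMSO wells without peroxide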
SKN-1 block: blocks SKN-1 activity in C. elegans. C. elegans VP596 Pgst-4::GFP/RFP ratio, acrylamide-induced, 24 h. inhibition, % at 21.8 µM. 360,000 tested, 0.49% active. AID 624304;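 active = interference check ratio from 0.5 to 1.5 plus GFP to RFP signal ratio inhibition reaching or exceeding a fixed threshold, cut at about 30% in these data, passing the limit was not always enough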
Starred values were filed as active, the others as inactive; · = no result shown. Rows were chosen to be rich in hits. Some 2.5% of all compounds tested hit in one or more screens of this group.

SMILES	H9c2 TAG inh	iPSC survival up	CRFR2-BP ag	CRFR2-BP antag	H9c2 protect	SKN-1 block
Cc1cccc(Nc2nc3c(S(=O)(=O)c4ccccc4)nnn3c3ccccc23)c1	·	0	-1	7	-4	6
O=C(CCc1nc2ccccc2c(=O)[nH]1)N1CCN(S(=O)(=O)c2ccc(F)cc2)CC1	1	1	1	-6	86*	3
Cn1c(/C(C#N)=C(\O)c2ccc([N+](=O)[O-])s2)nc2ccccc21	·	0	-2	2	-1	40*
Cc1nn(C)c(Oc2ccc(Cl)cc2)c1C(=O)O	-14	2	-1	61*	-2	-8
N#C/C(=C/c1cccc(O)c1)C(=O)NCc1ccc(Cl)cc1	·	-1	-1	-49	-5	18
Nc1ccc(-c2nc3ccc(N)cc3[nH]2)cc1	2	-2	0	14	2	-1
COc1ccc(NC(=O)C2Cc3c(-c4cccc(NC(C)=O)c4)ccnc3O2)cn1 (stereo unspecified)	45	3	·	·	12	7
O=[N+]([O-])c1ccc(OS(=O)(=O)Cc2ccccc2)cc1	-15	-1	0	4	4	-3
COC(=O)c1nc(-c2ccc(C)cc2)oc1N(C)C	·	2	2	48	-7	-4
Cc1c(C(=O)Nc2ccccc2)cn2c(nc3ccccc32)c1C#N	·	0	0	2	-3	9
Cc1ccc(OCC(=O)Sc2ccc(C)cc2)cc1	-13	0	-1	35	18	56*
CC(C)(C)OC(=O)N1CCCN(C(=O)Nc2cccc(Cl)c2)CC1	-7	0	1	113*	-1	10
COCC(=O)Oc1cc(-c2ccc(C)cc2C)c(OC(=O)COC)c(-c2ccc(C)cc2C)c1	-16	6	3	19	-13	17
O=C1NCCC12C(=O)Nc1ccccc12 (stereo unspecified)	·	1	2	7	0	16
O=C1c2ccccc2C(O)(c2ccccc2)N1c1ccc([N+](=O)[O-])cc1Cl (stereo unspecified)	-3	-2	-4	19	1	3
C#CCN(C[C@@H]1[C@@H](OC(=O)NCc2ccccc2)[C@@H](OC(=O)NCc2ccccc2)CN(C(=O)OC(C)C)N1C(=O)OC(C)C)S(=O)(=O)c1ccc(C)cc1	22	0	3	28	-10	9
O=c1oc2ccc3ccccc3c2cc1-c1nnc(-c2ccccc2)o1	-11	1	2	61*	80*	52*
C=CCN1C(=O)/C(=C/c2ccc(O)cc2)S/C1=N/c1nccs1	·	1	65*	-73	5	1
CCOC(=O)C1(C)CCCCCN1C(=O)c1ccc(SC(F)(F)F)cc1 (stereo unspecified)	-25	6	·	·	7	23
N#C/C(=N\Nc1cccc(Cl)c1)C(=O)c1ccccc1	-16	-3	58*	47	-28	1
Cc1ccc(N2CC(C(=O)Nc3nnc(SCC(=O)N4CCOCC4)s3)CC2=O)cc1 (stereo unspecified)	-10	0	0	6	-1	12
CC(=O)Nc1ccc(S(=O)(=O)NCCC(=O)OCC(=O)c2ccccc2)cc1	8	0	2	-10	4	10
O=C(NCCc1ccccn1)C1CCN(S(=O)(=O)c2ccc3ccccc3c2)CC1	8	-2	-1	4	-4	0
Cc1cc2c(cc1C)NC(c1c(C)n(C)n(-c3ccccc3)c1=O)C1=C(CC(C)(C)CC1=O)N2 (stereo unspecified)	5	-2	63*	-3	10	-21
O=C1Nc2ccccc2C(=O)C1(Cl)Cc1ccccc1 (stereo unspecified)	14	-1	0	14	52*	-17
SMILES	H9c2 TAG inh	iPSC survival up	CRFR2-BP ag	CRFR2-BP antag	H9c2 protect	SKN-1 block
Cc1ccsc1C(=O)N1CCCC(C)(C(=O)O)C1 (stereo unspecified)	7	0	·	·	5	11
CCCCCCCC/C=C\CCCCCCCC(=O)NCCc1ccc(O)c(O)c1	130	-4	8	-33	67*	-5
CC(C)CSC1=NSC2=NC(=O)/C(=C\c3coc4ccccc4c3=O)C(=N)N12	-3	3	314*	-333	-11	-8
Cc1onc(-c2ccccc2)c1C(=O)NNC(=O)c1ccccc1O	-7	0	-1	2	14	0
NC(=O)c1ccsc1NC(=O)COC(=O)c1ccc([N+](=O)[O-])o1	3	0	0	-2	40	-7
CCCCNC(=O)CCC(=O)NNc1nc2ccccc2c2nc(-c3ccccc3)nn12	·	4	-1	26	48	10
COc1cc(NC(=O)c2ccco2)c(C(=O)OCC(=O)c2c[nH]c3ccccc23)cc1OC	16	-2	1	14	66*	-10
COC(=O)c1cn(NC(=O)c2ccc(F)cc2)c(=O)c2ccccc12	7	-4	0	105*	4	5
Cc1cc(C)cc(Cn2cc(CN3CC(N(C)C)CS3(=O)=O)nn2)c1 (stereo unspecified)	·	1	·	·	·	1
N#CC(C#N)=NNc1ccc(S(=O)(=O)N2CCCCC2)cc1	·	-3	99*	66*	-13	0
CCN(CC)S(=O)(=O)c1ccc2c(c1)C(=NO)c1cc(S(=O)(=O)N(CC)CC)ccc1-2	53*	-5	1	-22	-2	0
CCN(CC)c1ccc2cc(-c3nc4ccccc4n3C)c(=O)oc2c1	·	-2	248*	-239	-2	-16
O=S(=O)([N-]c1nc2ccccc2nc1-[n+]1ccccc1)c1ccccc1	·	0	1	10	4	-11
CN(CC(=O)NCCc1ccccc1)S(=O)(=O)c1ccc(Br)s1	·	0	-2	7	2	37*
CCOc1ccc(N(C)c2ccc(/C=C3/SC(=S)NC3=O)cc2)cc1	·	0	68*	-52	-10	20
CN1CCN(S(=O)(=O)c2cccc(C(=O)Nc3nc(-c4ccccc4)cs3)c2)CC1	·	4	0	-19	0	6
CCCSc1n[nH]c(NC(C)=O)n1	0	-1	-1	56*	-8	4
O=C1c2ccccc2NC(c2cccs2)N1O (stereo unspecified)	32	0	-1	8	17	11
COc1ccc(Cn2ccnc2SCC(=O)Nc2ccccc2OC)cc1	9	1	-1	-4	-4	16
COc1cc(/C=C/C(=O)O)cc(S(=O)(=O)Nc2ccccc2C(=O)NCc2ccco2)c1OC	5	1	0	-3	6	-3
CCc1ccc(C(C)NC(=O)c2cc(C)oc2C)cc1 (stereo unspecified)	11	0	0	2	56*	18
COCCNC(=S)N1CCc2cc(OC)c(OC)cc2C1COc1ccc(C(C)C)cc1 (stereo unspecified)	·	1	-2	50*	2	-6

Assay outcomes as filed in PubChem BioAssay.
